According to PubChem BioAssay (NCATS):
Results filed as inconclusive are left out. A call without a number means that no potency is given here. The source made the active and inactive calls. The call rests on the fitted dose curve; in most records, active means well fitted curve in the direction sought with a large enough effect; inconclusive means small, poorly fitted or top-dose-only effect, or another doubt; inactive means no such curve, though single readings can be large; an effect the other way counts as inactive or inconclusive.

Experiments:
[1] = molecular target: Cellular tumor antigen p53 (Homo sapiens) (UniProt P04637); assay: Primary qHTS for small molecule compounds that upregulate eGFP-tagged delta133p53alpha (in N-terminal) cells. (AID 2060322); settings: NCI-H358 eGFP-delta133p53alpha fluorescence, 24 h; activation: hits give high values; further: nearly all actives have a fitted effect of over 75% in size; further: potency means the concentration at half of the fitted maximal effect;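 on activation: cells pre-induced with doxycycline then dosed without doxycycline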
Outline: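 NCI-H358 cells pre-induced 24 h with 10 ng/ml doxycycline for eGFP-delta133p53alpha, plated dox-free and exposed 24 h at 37C to titrated compounds. Fixed, Hoechst-stained; gated GFP peak intensity by laser scanning cytometry, normalized to DMSO (0%) and 57.5 uM 5-azacytidine (100%).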

[2] = molecular target: Aldehyde dehydrogenase, mitochondrial (Homo sapiens) (UniProt P05091); assay: qHTS for Inhibitors of the Aldehyde Dehydrogenase Family (ALDH2) Primary screen (AID 2061308); settings: ALDH2 enzyme inhibition qHTS, 1536-well; series mostly up to 56 µM; further: nearly all actives have a fitted effect of over 55% in size
[3] = molecular target: Retinaldehyde dehydrogenase 3 (Homo sapiens) (UniProt P47895); assay: qHTS for Inhibitors of the Aldehyde Dehydrogenase Family (ALDH1A3) Validation screen (AID 2061312); settings: ALDH1A3 enzyme inhibition qHTS validation, fluorescence; series mostly up to 84.7 µM; further: nearly all actives have a fitted effect of over 45% in size; further: potency means the concentration at half of the fitted maximal effect
[4] = molecular target: Retinaldehyde dehydrogenase 3 (Homo sapiens) (UniProt P47895); assay: qHTS for Inhibitors of the Aldehyde Dehydrogenase Family (ALDH1A3) Primary screen (AID 2061315); settings: ALDH inhibition qHTS; series mostly up to 56 µM

Sequence of Cellular tumor antigen p53 (Homo sapiens) (P04637 whole entry, looked up): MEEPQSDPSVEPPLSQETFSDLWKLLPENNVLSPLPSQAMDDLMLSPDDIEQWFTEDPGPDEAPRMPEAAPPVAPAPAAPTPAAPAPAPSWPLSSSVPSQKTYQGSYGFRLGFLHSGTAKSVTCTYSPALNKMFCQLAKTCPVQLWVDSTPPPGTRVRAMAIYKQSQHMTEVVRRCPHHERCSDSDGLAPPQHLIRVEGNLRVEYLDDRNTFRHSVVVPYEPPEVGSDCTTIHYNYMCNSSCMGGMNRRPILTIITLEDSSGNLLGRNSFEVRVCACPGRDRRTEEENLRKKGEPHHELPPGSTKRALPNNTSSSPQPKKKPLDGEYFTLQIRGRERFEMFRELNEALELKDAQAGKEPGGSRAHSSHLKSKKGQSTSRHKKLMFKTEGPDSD

Structure (SMILES) | activation [1] | Potency [2] | Potency [3] | Potency [4] | Potency [1]
CCCSc1nc(NC2CC2c2ccc(F)c(F)c2)c2nnn(C3CC(OCCO)C(O)C3O)c2n1 (stereo not drawn) | 16.7% (inactive) | inactive | 31.6 µM (active) | inactive | –
CCCC(N[C@@H](C)C(=O)N1[C@H](C(=O)O)C[C@@H]2CCCC[C@@H]21)C(=O)OCC (stereo partly drawn) | 2.39% (inactive) | inactive | inactive | inactive | –
C=C[C@]1(C)C[C@@H](OC(=O)CSC2C[C@H]3CC[C@@H](C2)N3C)[C@]2(C)[C@H](C)CC[C@]3(CCC(=O)[C@H]32)[C@@H](C)[C@@H]1O (stereo partly drawn) | 0.477% (inactive) | inactive | inactive | inactive | –
O=C(CSc1nc2c(c(=O)n1-c1ccccc1)SCC2)Nc1ccc(-c2ccccc2)cn1 | 11.5% (inactive) | inactive | inactive | inactive | –
Cc1ccnc(NC(=O)C(C)c2cccc(C(=O)c3ccccc3)c2)c1 (stereo not drawn) | -19.6% (inactive) | inactive | inactive | inactive | –
CC(C)(O)c1ccc2c(c1)ncn2-c1cccc(-c2ccccc2C#N)c1 | -12.4% (inactive) | inactive | inactive | inactive | –
O=C(NCc1ccccc1)c1ccc2c(=O)n(-c3cccc(C(F)(F)F)c3)c(=S)[nH]c2c1 | -9.55% (inactive) | inactive | inactive | inactive | –
CC[N+]1(C/C2=C/CCCCCC2)CCC(NC(=O)C2c3cc(Cl)ccc3Oc3ccc(Cl)cc32)CC1 (stereo not drawn) | 28.6% (inactive) | inactive | inactive | inactive | –
COc1ccc(Oc2cc(C)c(-c3csc(NC(=O)c4ccncc4)n3)c(C)c2)cc1 | 11% (inactive) | inactive | inactive | inactive | –
CC(C)NC(=O)c1ccc(C#Cc2ccncc2)cn1 | 14.8% (inactive) | inactive | inactive | inactive | –
Cc1oc2nc3c(c(NC(=O)CN4CCCC4=O)c2c1C)CCCC3 | -3.82% (inactive) | inactive | inactive | inactive | –
CCOc1ccc(-n2c([C@@H](C)N(Cc3cccnc3)C(=O)Cc3ccc(OC(F)(F)F)cc3)nc3ncccc3c2=O)cc1 | – | inactive | inactive | inactive | 19 µM (active)
CC1(C)CC(=O)N(CCCCN2CCN(c3ncccn3)CC2)C(=O)C1 | -2.86% (inactive) | inactive | inactive | inactive | –
COc1ccc([C@H]2CNC(=O)C2)cc1OC1CCCC1 | -26.3% (inactive) | inactive | inactive | inactive | –
Cn1c(SCC(=O)N2CCC[C@H]2C(=O)Nc2ccccc2-c2ccccc2)nc2ccccc21 | 4.77% (inactive) | inactive | inactive | inactive | –
Cc1cc(C(=O)Cn2cc(C#N)ccc2=O)c(C)n1Cc1ccccc1 | 6.21% (inactive) | inactive | inactive | inactive | –
CC(C)C(CO)Nc1nc(Nc2cc(N)cc(Cl)c2)c2ncn(C(C)C)c2n1 (stereo not drawn) | – | inactive | inactive | inactive | 30.1 µM (active)
CCN(CC)CCCS(=O)(=O)N[C@H](CCc1ccccc1)c1nc(Cc2ccc(Br)cc2)no1 | 7.64% (inactive) | inactive | inactive | inactive | –
CCOc1ccc(C(Nc2ccccn2)c2ccc3ccc(C)nc3c2O)cc1C (stereo not drawn) | 19.6% (inactive) | inactive | inactive | inactive | –
CC(C)(C)C1CCN(C(=O)n2ncc(C(O)(c3ccccc3)c3ccccc3)n2)CC1 | 6.21% (inactive) | inactive | inactive | inactive | –
COc1ccc(C2(CNC(=O)c3ccc(NC(=O)c4ccco4)cc3)CCOCC2)cc1 | 5.25% (inactive) | inactive | inactive | inactive | –
C#CCN(Cc1cc2c(=O)[nH]c(C)nc2cc1Br)c1ccc(C(=O)NCc2cccnc2)cc1 | -5.73% (inactive) | inactive | inactive | inactive | –
CC(C)S(=O)(=O)Nc1ccc(F)c(C(=O)c2c[nH]c3ncc(-c4cccnc4)cc23)c1F | 28.6% (inactive) | inactive | inactive | inactive | –
COc1cc(-n2cnc3cc(-c4ccc(Cl)cc4)sc3c2=O)ccc1OCCN1CCCC1 | 18.1% (inactive) | inactive | inactive | inactive | –
CNc1nc(NCc2ccc(NS(C)(=O)=O)cc2Cl)cc(-c2ccccn2)n1 | 7.64% (inactive) | inactive | inactive | inactive | –
NC(=O)c1cccc2[nH]c(-c3ccc(C4CCCN4)cc3F)nc12 (stereo not drawn) | 0% (inactive) | inactive | inactive | inactive | –
O=c1cc(N2CCOCC2)nc2c3ccccc3ccn12 | 6.21% (inactive) | inactive | inactive | inactive | –
